The source of these data is PubChem BioAssay (NCATS).

Test [1] addresses Lysosomal acid glucosylceramidase (Homo sapiens) (UniProt P04062). Briefly: Glucocerebrosidase-p2 (AID 348; in the data active means potency below about 10 µM; further: potency means the concentration at half of the fitted maximal effect). Particulars: purified GBA, blue fluorogenic substrate, 40 min. In outline:
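Compounds titrated from 0.6 nM upwards against 0.2 nM enzyme in pH 5.9 citric acid/KH2PO4, taurocholate, tween-20; blue fluorogenic substrate 80 uM, 40 min room temperature, stopped and read Ex 365/Em 440 for AC50.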

A short description of test [2]: AP1 Signaling Pathway (AID 357; active means well fitted curve in either direction with a large enough effect, not every such curve was filed as active;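 further: ME-180 reporter cells stimulated with EGF at its EC50 level; on the % scale 0 is the no-effect control and ±100 the full control effect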). Particulars: ME-180 AP-1-bla reporter, EGF-induced, beta-lactamase ratio, 5 h; at 7.69 µM (top of the series) unless noted. In outline: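 Titration-series screen for positive or negative modulators of EC50 EGF-induced signaling in ME-180 cells carrying an AP-1-driven beta-lactamase reporter. After 5 hours at 37 degrees Celsius, CCF4 460nm/530nm emission ratio gave %Activity; AC50 values derived.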

Test [3] in a line: NFAT Signaling Pathway (AID 444; active means well fitted curve in either direction with a large enough effect, not every such curve was filed as active;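 further: carbachol stimulus at about its EC50 of 1 µM final; on the % scale 0 is the no-effect control and ±100 the full control effect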). Particulars: Jurkat NFAT-bla M1, carbachol, beta-lactamase ratio, 5 h; at 7.69 µM (top of the series) unless noted. In outline: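 Jurkat cells with NFAT-driven β-lactamase reporter and co-expressed M1 receptor, stimulated with carbachol (final 1 uM, ~EC50), compound titration, 5 h at 37 °C. CCF4 loaded 1 h at RT; 460/530 nm ratio gave %activity and AC50.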

Test [4] can be described thus: Stat Signaling Pathway (AID 446; active means well fitted curve in either direction with a large enough effect, not every such curve was filed as active;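 further: ME-180 cervical cancer cells given 40 pM IL-6 alongside compound; SIE-controlled beta-lactamase reporter measured as 460/530 nm FRET emission ratio; on the % scale 0 is the no-effect control and ±100 the full control effect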). Particulars: ME-180 SIE beta-lactamase reporter, IL-6 stimulated, 5 h; at 7.69 µM (top of the series) unless noted. In outline:
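IL-6/STAT signaling read in ME-180 cells via an SIE beta-lactamase reporter. Stimulus was 40 pM IL-6 (its AC50) for 5 hrs, so both activation and inhibition register.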

Test [5] has as its target Glucocorticoid receptor (Homo sapiens) (UniProt P04150). Kind of test: GR-GFP Redistribution (AID 450;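 active means compounds whose dose series gives a full or clear partial fitted curve of increased nuclear translocation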; further: potency means the concentration at half of the fitted maximal effect). To be noted: U2OS GR-GFP nuclear translocation, laser cytometry, 2 h.
For test [6] the target is unchanged. Briefly: GR-EFC Redistribution (AID 451; calls by dose curve; further: potency means the concentration at half of the fitted maximal effect). To be noted: CHO-K1 GR-EFC translocation, beta-gal luminescence, 2 h. In outline:
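CHO-K1 cells expressing nuclear EA and GR-ED fragments of b-gal; compounds titrated up to 46 uM final, 2 h at 37 C. GR nuclear translocation read as complemented b-gal luminescence after 1 h RT detection.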

Test [7] has as its target Mitogen-activated protein kinase 10 (Mus musculus) (UniProt Q61831). Briefly: JNK3 AlphaScreen Assay (AID 530; active means well fitted curve in either direction with a large enough effect, not every such curve was filed as active;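 further: kinase came from lysate of stimulated human HepG2 cells; signal reports phosphorylation of biotinylated GST-cJun 1-79 at Ser73 with 10 µM ATP; on the % scale 0 is the no-effect control and ±100 the full control effect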). To be noted: JNK3 lysate, c-Jun phosphorylation; series mostly up to 57.1 µM. In outline: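 Pre-activated (IL-1β/TNFα) JNK3 in HepG2 lysates phosphorylates biotin-GST-cJun(1-79), 10 uM ATP; anti-phospho-cJun(Ser73) AlphaScreen read at room temperature, pH 7.6 Tris buffer. Compounds pre-incubated 15 min as titrations.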
In general terms: In Alpha technology, singlet oxygen from a donor bead excites a nearby acceptor bead.

Test [8] addresses 3',5'-cyclic-AMP phosphodiesterase 4B (Homo sapiens) (UniProt Q07343). Kind of test: qHTS Assay for Inhibitors of PDE-IV (AID 607; active means well fitted activation curve with a large enough effect in the main read-out, with a control signal flat, not every such curve was filed as active; further: % of control where 0% means no effect). Particulars: HEK293 ACTOne CNG channel cells, membrane potential fluorescence; series mostly up to 22.9 µM. In outline:
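Live HEK293 cells with a modified cyclic nucleotide-gated (CNG) channel report intracellular cAMP via membrane-potential dye fluorescence (ex 535/em 590 nm). Endogenous PDE-IV was targeted. Compounds were tested at up to 22.9 uM final; RO 20-1724 100 uM served as control.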
A general note: qHTS replaces the single test concentration by a dilution series.

The target in test [9] is Dual specificity protein kinase CLK4 (Homo sapiens) (UniProt Q9HAZ1). Kind of test: qHTS Assay for Inhibitors of CDC-like Kinase 4 (Kinase-Glo Assay) (AID 1770). Further: nearly all actives have a fitted effect of over 65% in size. Further: potency means the concentration at half of the fitted maximal effect. Particulars: recombinant Clk4, Kinase-Glo ATP depletion luminescence; series mostly up to 66.7 µM. In outline:
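Clk4 25 nM, RS peptide 100 uM, ATP 1 uM, pH 7.5 Tris, 10 mM MgCl2, 2.5 mM DTT; 4.5 h RT; ATP depletion read by Kinase-Glo luminescence.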

The target is the same in test [10]. Kind of test: qHTS Assay for Inhibitors of CDC-like Kinase 4 (ADP-Glo Assay) (AID 1771). Further: nearly all actives have a fitted effect of over 70% in size. Further: potency means the concentration at half of the fitted maximal effect. To be noted: recombinant CLK4, ADP-Glo luminescence; series mostly up to 80 µM. In outline: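 25 nM Clk4 with 100 uM RS repeat peptide and 1 uM ATP (final) in buffer with 2 mM MgCl2, 0.5 mM EGTA, 2.5 mM DTT, 0.01% Triton X-100; 1 h at room temperature; ADP-Glo luminescence for ADP formed.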

Test [11] shares this target. Briefly: qHTS Assay for Inhibitors of CDC-like Kinase 4 (ADP-FP Assay) (AID 1795). Further: nearly all actives have a fitted effect of over 60% in size. Further: potency means the concentration at half of the fitted maximal effect. To be noted: Transcreener ADP fluorescence polarization; series mostly up to 50 µM. In outline: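 Kinase activity was followed as ADP output, converted from fluorescence polarization with a calibration curve. Reactions ran one hour at low ATP (1 uM) with RS peptide substrate.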
Test [12] concerns the target Ubiquitin carboxyl-terminal hydrolase 1 (Homo sapiens) (UniProt O94782). Briefly: Inhibitors of USP1/UAF1: Pilot qHTS (AID 504865).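 Further: rhodamine fluorescence freed from ubiquitin-rhodamine substrate followed over time; top concentration of the series differs between compounds; on the % scale 0 is the no-effect control and ±100 the full control effect; nearly all actives have a fitted effect of over 35% in size.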 To be noted: purified USP1/UAF1, Ub-rhodamine cleavage fluorescence; series mostly up to 54.9 µM. In outline:
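Enzyme-free wells gave the negative control, while test wells held 1nM USP1/UAF1 preincubated with compound for 15 min at room temperature. Ub-Rho at 150nM final started the reaction, and fluorescence at 480/540 nm was recorded kinetically.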

A short description of test [13]: Primary qHTS for small molecule stabilizers of the endoplasmic reticulum resident proteome: Secreted ER Calcium Modulated Protein (SERCaMP) assay (AID 1508630). Further: on the % scale 0 is the no-effect control and ±100 the full control effect. To be noted: SH-SY5Y GLuc-SERCaMP (Gaussia luciferase released on ER calcium loss) secretion, thapsigargin, luminescence; series mostly up to 38.4 µM. In outline: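 GLuc-SERCaMP-expressing SH-SY5Y cells, pretreated 16 h with compound, are challenged with thapsigargin to empty ER calcium stores; after 4 h, coelenterazine is added directly to the medium and luminescence is imaged.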

A short description of test [14]: qHTS Assay for Identification of Small Molecule Agonists for Hypoxia Response Element Signaling Pathway (AID 914; active means well fitted activation curve with a large enough effect in the signal ratio, with a control signal flat, not every such curve was filed as active; the % refers to the signal ratio; further: % of control where 0% means no effect). Particulars: ME-180 (cervical carcinoma) HRE-bla reporter, beta-lactamase ratio, CoCl2, 17 h; activation: active compounds read high. In outline:
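In Opti-MEM containing 0.5% dialyzed FBS and 10 mM HEPES, ME-180 HRE-bla cells received a compound titration and EC50 CoCl2. They were incubated 17 hours, then CCF4-loaded 2.5 hours at room temperature before ratio reading.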

A number with no mark means an inactive call. Results filed as inconclusive are left out. Activity calls are given as the source filed them. Unless noted, the call rests on the fitted dose curve; in most records, active means well fitted curve in the direction sought with a large enough effect; inconclusive means small, poorly fitted or top-dose-only effect, or another doubt; inactive means no such curve, though single readings can be large; an effect the other way counts as inactive or inconclusive.

Chain of Lysosomal acid glucosylceramidase (Homo sapiens) (P04062 whole entry, looked up): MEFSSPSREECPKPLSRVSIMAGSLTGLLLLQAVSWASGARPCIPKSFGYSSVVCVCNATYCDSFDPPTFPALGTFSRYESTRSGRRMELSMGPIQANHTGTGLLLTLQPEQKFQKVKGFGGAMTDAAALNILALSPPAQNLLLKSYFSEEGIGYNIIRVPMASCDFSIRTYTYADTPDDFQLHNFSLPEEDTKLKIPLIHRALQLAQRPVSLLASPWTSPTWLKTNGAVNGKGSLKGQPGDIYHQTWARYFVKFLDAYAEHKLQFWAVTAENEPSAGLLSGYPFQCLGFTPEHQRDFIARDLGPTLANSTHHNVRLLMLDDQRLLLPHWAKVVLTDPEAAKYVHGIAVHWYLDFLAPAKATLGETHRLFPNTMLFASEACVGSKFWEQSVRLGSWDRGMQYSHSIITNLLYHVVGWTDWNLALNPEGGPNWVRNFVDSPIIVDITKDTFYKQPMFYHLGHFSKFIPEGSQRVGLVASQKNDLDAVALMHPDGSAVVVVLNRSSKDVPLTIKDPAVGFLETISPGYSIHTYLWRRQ
Chain of Ubiquitin carboxyl-terminal hydrolase 1 (Homo sapiens) (O94782 whole entry, looked up): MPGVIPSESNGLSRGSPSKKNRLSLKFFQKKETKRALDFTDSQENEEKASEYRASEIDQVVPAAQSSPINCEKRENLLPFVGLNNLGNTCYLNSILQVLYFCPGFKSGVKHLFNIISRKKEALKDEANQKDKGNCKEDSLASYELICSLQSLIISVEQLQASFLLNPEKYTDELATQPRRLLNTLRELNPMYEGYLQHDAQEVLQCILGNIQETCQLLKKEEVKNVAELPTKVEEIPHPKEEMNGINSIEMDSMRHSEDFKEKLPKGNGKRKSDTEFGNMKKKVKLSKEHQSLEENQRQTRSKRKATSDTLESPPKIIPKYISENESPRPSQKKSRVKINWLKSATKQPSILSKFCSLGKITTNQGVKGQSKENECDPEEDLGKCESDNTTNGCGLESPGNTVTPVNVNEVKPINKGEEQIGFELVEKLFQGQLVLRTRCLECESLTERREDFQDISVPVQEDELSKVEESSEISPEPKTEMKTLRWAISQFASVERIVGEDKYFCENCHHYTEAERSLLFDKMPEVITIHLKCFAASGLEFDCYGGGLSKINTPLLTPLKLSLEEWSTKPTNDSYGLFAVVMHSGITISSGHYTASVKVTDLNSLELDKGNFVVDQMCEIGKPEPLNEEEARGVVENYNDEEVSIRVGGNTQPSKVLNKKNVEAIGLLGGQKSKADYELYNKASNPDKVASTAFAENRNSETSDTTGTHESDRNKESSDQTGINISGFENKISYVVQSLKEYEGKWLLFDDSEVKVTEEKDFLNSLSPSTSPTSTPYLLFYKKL
Chain of 3',5'-cyclic-AMP phosphodiesterase 4B (Homo sapiens) (Q07343 whole entry, looked up): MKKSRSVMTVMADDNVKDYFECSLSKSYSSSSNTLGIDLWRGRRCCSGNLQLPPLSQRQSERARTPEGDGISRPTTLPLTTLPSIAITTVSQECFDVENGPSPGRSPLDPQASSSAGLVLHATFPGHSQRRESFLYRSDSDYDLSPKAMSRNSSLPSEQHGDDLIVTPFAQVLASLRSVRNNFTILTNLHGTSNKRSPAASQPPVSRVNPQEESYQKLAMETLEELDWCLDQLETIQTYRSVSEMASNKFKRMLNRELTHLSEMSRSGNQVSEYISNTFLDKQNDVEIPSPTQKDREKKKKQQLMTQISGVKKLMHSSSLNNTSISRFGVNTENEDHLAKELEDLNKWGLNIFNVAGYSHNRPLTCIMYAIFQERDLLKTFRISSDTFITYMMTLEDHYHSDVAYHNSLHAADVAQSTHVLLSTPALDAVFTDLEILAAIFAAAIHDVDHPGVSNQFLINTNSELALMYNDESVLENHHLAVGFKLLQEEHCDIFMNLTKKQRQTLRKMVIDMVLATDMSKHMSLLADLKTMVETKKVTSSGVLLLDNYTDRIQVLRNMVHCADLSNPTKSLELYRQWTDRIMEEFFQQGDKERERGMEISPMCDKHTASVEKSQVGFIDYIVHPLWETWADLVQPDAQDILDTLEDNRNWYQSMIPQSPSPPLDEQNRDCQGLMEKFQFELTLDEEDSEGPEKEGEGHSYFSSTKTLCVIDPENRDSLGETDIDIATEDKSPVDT
Chain of Glucocorticoid receptor (Homo sapiens) (P04150 whole entry, looked up): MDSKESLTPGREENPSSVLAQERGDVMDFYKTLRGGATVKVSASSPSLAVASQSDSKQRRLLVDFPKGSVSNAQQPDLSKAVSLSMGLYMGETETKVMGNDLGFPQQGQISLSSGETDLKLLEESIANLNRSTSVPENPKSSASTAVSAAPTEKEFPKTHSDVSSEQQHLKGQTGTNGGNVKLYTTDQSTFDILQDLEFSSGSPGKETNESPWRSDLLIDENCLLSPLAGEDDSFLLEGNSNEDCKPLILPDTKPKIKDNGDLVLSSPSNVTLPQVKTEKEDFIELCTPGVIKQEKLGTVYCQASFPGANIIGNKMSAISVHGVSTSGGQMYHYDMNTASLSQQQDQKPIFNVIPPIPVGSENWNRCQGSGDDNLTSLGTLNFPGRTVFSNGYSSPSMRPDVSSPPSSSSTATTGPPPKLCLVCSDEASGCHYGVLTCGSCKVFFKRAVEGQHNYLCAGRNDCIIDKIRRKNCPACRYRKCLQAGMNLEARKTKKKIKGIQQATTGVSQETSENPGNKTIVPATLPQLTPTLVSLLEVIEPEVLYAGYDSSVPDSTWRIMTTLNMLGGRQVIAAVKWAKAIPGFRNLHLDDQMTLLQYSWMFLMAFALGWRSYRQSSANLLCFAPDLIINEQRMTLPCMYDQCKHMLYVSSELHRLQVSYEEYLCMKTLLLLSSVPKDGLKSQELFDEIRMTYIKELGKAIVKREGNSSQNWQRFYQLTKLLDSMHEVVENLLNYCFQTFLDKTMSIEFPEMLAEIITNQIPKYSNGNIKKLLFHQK
Chain of Dual specificity protein kinase CLK4 (Homo sapiens) (Q9HAZ1 whole entry, looked up): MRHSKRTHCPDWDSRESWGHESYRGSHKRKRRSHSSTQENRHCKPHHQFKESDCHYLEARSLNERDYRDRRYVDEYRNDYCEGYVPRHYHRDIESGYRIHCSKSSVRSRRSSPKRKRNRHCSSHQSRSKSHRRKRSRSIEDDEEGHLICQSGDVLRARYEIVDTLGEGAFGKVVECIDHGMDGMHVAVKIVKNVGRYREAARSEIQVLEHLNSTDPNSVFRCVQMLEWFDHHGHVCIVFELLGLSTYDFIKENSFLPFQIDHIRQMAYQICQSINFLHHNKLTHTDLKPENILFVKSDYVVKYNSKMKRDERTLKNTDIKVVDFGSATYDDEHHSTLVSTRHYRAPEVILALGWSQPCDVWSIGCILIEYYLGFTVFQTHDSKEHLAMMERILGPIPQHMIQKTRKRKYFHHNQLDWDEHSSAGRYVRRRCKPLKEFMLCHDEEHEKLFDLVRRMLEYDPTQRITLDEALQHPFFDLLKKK

With `COc1ccc(-c2nc3cnc(OC)nc3n(-c3ccccc3)c2=O)cc1`, the Potency in test [1] is more than 11.4 µM; in test [5], more than 9.22 µM; in test [6], more than 46 µM. Besides, the results for the activity change, negative = inhibition in [2] and in [3] were -6.09% and 10.5%, respectively. Moreover, the activity, negative = inhibition in test [4] was -1.78%. The Potency entry in [7], in test [8], in test [9], in test [10], in test [11] and in [12] was “inactive” in each case. In addition, the result in test [13] was inactive.
In the case of `CN(C)C(=O)c1ccc(-c2cncnc2N(C)Cc2ccco2)cc1`, the Potency in test [1] is more than 11.4 µM; in test [5], more than 46 µM; in test [6], more than 46 µM. Further, the activity change, negative = inhibition was -9.99% in [2] and -12.8% in test [3]. The activity, negative = inhibition in test [4] is 3.83%. The Potency result in test [7], in [8], in test [9], in [10], in test [11] and in test [12] was “inactive” throughout. Also, the outcome in [13] was inactive.
For the molecule `COCCn1c(=O)cnc2cnc(N3CCOCC3)nc21`, the Potency in test [1] is more than 11.4 µM; in [5], more than 9.22 µM. The activity change, negative = inhibition in test [2] is 8.71%; in [3], -0.664%. The activity, negative = inhibition in [4] was -12.6%. Further, the Potency entry in test [7], in test [8], in test [9], in test [10], in [11] and in [12] was “inactive” throughout. Further, the activation in test [14] was -5.07%. Also, in test [13], the outcome was inactive.
In the case of `COc1ncc2ncc(=O)n(CCc3ccccc3)c2n1`, the Potency is more than 11.4 µM in [1]; more than 9.22 µM in [5]; more than 46 µM in [6]; 14.1 µM (active) in test [9]; 14.1 µM (active) in test [10]; 10 µM (active) in test [11]. Moreover, the activity change, negative = inhibition is -10.9% in [2] and 4.91% in test [3]. Also, the activity, negative = inhibition in test [4] is -13.6%. In addition, the Potency entry in test [7], in test [8] and in test [12] was “inactive” throughout. Further, the result in test [13] was inactive.
On to `FC(F)(F)c1ccccc1-c1cncnc1-n1ccnc1`, for which the Potency in test [1] is more than 11.4 µM; in test [5] it was more than 46 µM; in [6], more than 46 µM. The activity change, negative = inhibition in [2] was -6.84%; in [3] it was -7.53%. In [4], the activity, negative = inhibition is 3.29%. Further, the Potency result in test [7], in test [8], in [9], in test [10], in test [11] and in test [12] was “inactive” throughout. The result in test [13] was inactive.
`COc1ccc2[nH]cc(CCNc3ccnc(-c4cccc(C#N)c4)n3)c2c1`: the Potency in test [1] was more than 11.4 µM; in test [5], more than 46 µM; in [6], more than 46 µM; in [9], 12.6 µM (active); in test [10], 12.6 µM (active); in test [11] it was 8.91 µM (active). The values for the activity change, negative = inhibition in test [2] and in test [3] were -12.9% and 23.2%, respectively. Also, in test [4], the activity, negative = inhibition was -8.5%. Further, the Potency entry in test [7], in test [8] and in [12] was “inactive” in each case. For the same molecule, the outcome in [13] was inactive.
Take `CN1CCN(c2cc(-c3ccccc3Cl)ncn2)CC1`: the Potency was more than 11.4 µM in test [1], more than 46 µM in [5] and more than 46 µM in test [6]. Also, the activity change, negative = inhibition in test [2] was -6.42%; in test [3] it was 3.06%. Also, the activity, negative = inhibition in [4] is -1.39%. Further, the Potency result in [7], in test [8], in test [9], in test [10], in test [11] and in test [12] was “inactive” each time. Moreover, the activation in [14] is 18%. Besides, in test [13], the outcome was inactive.
